The subject of assay [1] is Zika virus NS2B-NS3 protease (linked construct). Briefly: Primary screen NINDS Rhodamine qHTS for Zika virus inhibitors (AID 1347160). Also: nearly all actives have a fitted effect of over 55% in size. In outline:
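Percent inhibition, normalized to uninhibited and enzyme-free controls, is fitted to a 4-parameter Hill equation. Fluorescence change comes from a 15-min cleavage of 1.5 microM bis-peptide Rhodamine110 substrate by 25 nM linked NS2B-NS3 at room temperature.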
On the technique in general: qHTS replaces the single test concentration by a dilution series.

In assay [2] the target is Glutathione peroxidase 1 (Homo sapiens) (UniProt P07203). Briefly: Primary qHTS Assay for Inhibitors of Recombinant Selenoprotein Glutathione Peroxidase 1 (GPX1) (AID 1845191). Also: nearly all actives have a fitted effect of over 65% in size. In outline:
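10 nM GPX1 + cpd, 30 min RT; start w/ 1 mM GSH, 0.5 mM cumene hydroperoxide, 0.5 mM NADPH, 100 nM GR, 0.01% BSA; buffer 50 mM Tris-HCl pH 7.5, 2 mM EDTA, 150 mM NaCl; Fl 340/450, 0 & 15 min.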

Assay [3] concerns the target Luciferin 4-monooxygenase (Photinus pyralis) (UniProt P08659). Briefly: Primary firefly luciferase (FLuc) qHTS assay for identification of artifact compounds. (AID 1845220). Also: nearly all actives have a fitted effect of over 60% in size. The following applies: outcome: dose series up to 54.1 µM unless noted. Summed up:
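Compounds sat 15 min at room temperature with 10 uM luciferin and 10 uM ATP (pH 7.6 Tris acetate). Firefly luciferase (10 nM final) was then added, and luminescence was read 5 min later. Data normalized to no-enzyme and DMSO controls were Hill-fitted.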

Assay [4] concerns Nanoluciferase (engineered Oplophorus gracilirostris luciferase). The experiment in a line: Primary Nanoluciferase (NLuc) qHTS assay for identification of artifact compounds. (AID 1845222).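 Also: 0% = DMSO and -100% = no enzyme.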 In outline: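 Luminescence from secreted NLuc (filtered, 1:55-diluted S16 cell medium) read 5 min after Nano-Glo substrate; compounds preincubated 15 min, RT. Hill fits of inhibition normalized to DMSO and no-enzyme.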

Assay [5] has as its system CRL-7250. The experiment in a line: Cytotoxic Profiling of Annotated Libraries Using Quantitative High-Throughput Screening (AID 1296008). Also: nearly all actives have a fitted effect of over 60% in size. Also: potency is read from the fitted curve at half-maximal effect. As to max response: % is scaled to controls: 0 for no effect and ±100 for the full control effect. The following applies: Five cell lines viability, CellTiter-Glo ATP luminescence, 48-72 h; max response: hits give low values. Summed up:
(§1)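 Cytotoxicity was measured as CellTiter-Glo ATP luminescence, read after 10 min at room temperature. Compound treatment of the cells lasted 48 or 72 hr at 37 degrees Celsius in a qHTS format.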

The subject of assay [6] is HEK293. The description is as above. The note with it: Five cell lines viability, CellTiter-Glo ATP luminescence, 48-72 h; max response: hits give low values. In outline: as §1
In general terms: In ATP-based viability assays light output follows the ATP content of the culture.

Assay [7] concerns HaCat. The description is as above. The following applies: Five cell lines viability, CellTiter-Glo ATP luminescence, 48-72 h; max response: hits give low values. Summed up:
as §1

The subject of assay [8] is NIH3T3. The description is as above. The note with it: Five cell lines viability, CellTiter-Glo ATP luminescence, 48-72 h; max response: hits give low values. In outline: as §1
Assay [9] has as its system C33A. The experiment in a line: Primary qHTS to identify gynecologic anti-cancer compounds using libraries of approved drugs and bioactive compounds (AID 1345084). Also: nearly all actives have a fitted effect of over 55% in size. Also: potency is read from the fitted curve at half-maximal effect. The following applies: Gynecologic cancer cell panel viability, ATPlite luminescence, 48 h; series mostly up to 57.5 µM. Summed up: (§2)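 Cell viability after 48 h drug treatment, ATPlite luminescence readout; five doses.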

The test system of assay [10] is CASKI. Described as above. The following applies: Gynecologic cancer cell panel viability, ATPlite luminescence, 48 h; series mostly up to 57.5 µM. Summed up:
as §2

In assay [11] the test system is Es-2. The assay is described as above. The following applies: Gynecologic cancer cell panel viability, ATPlite luminescence, 48 h; series mostly up to 57.5 µM. Summed up:
as §2

Assay [12] has as its system Hek293T. Described as above. The note with it: Gynecologic cancer cell panel viability, ATPlite luminescence, 48 h, control line for the selectivity index; series mostly up to 57.5 µM. In outline: as §2
Assay [13] has as its system OV90. Described as above. The following applies: Gynecologic cancer cell panel viability, ATPlite luminescence, 48 h; series mostly up to 57.5 µM. In outline: as §2
For assay [14], the system named is PA-1. The assay is described as above. The note with it: Gynecologic cancer cell panel viability, ATPlite luminescence, 48 h; series mostly up to 57.5 µM. In outline:
as §2

In assay [15] the test system is Tov-21-G. Described as above. The following applies: Gynecologic cancer cell panel viability, ATPlite luminescence, 48 h; series mostly up to 57.5 µM. In outline:
as §2

In assay [16] the test system is Tov112D. The assay is described as above. The following applies: Gynecologic cancer cell panel viability, ATPlite luminescence, 48 h; series mostly up to 57.5 µM. Summed up: as §2
Assay [17] concerns the target Calcium and integrin-binding protein 1 (Homo sapiens) (UniProt Q99828). The experiment in a line: Primary qHTS for Identification of Calcium Integrin Binding Protein 1 (CIB1) Competitor (AID 1508620).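 Also: GST tagged CIB1 binding a fluorescein labelled alphaIIb integrin peptide tracer; top concentration of the series differs between compounds; % is scaled to controls: 0 for no effect and ±100 for the full control effect.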 In outline: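 CIB1-GST (1 uM final) and compound incubated 15 min at room temperature before adding FITC-alphaIIb peptide tracer (100 nM final). Competition for binding read by fluorescence polarization (ex 480, em 540) after another 15 min at room temperature.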

Assay [18] is described as follows: Primary qHTS for inhibitors of nuclear receptor binding SET domain protein 2 (NSD2) in an isogenic RCH-ACV NSD2 p.E1099K mutant (9B) (AID 1645876). Also: potency is read from the fitted curve at half-maximal effect; nearly all actives have a fitted effect of over 70% in size.
The target in assay [19] is Phospholipid hydroperoxide glutathione peroxidase GPX4 (Homo sapiens) (UniProt P36969). The experiment in a line: Primary qHTS Assay for Inhibitors of Recombinant Selenoprotein Glutathione Peroxidase 4 (GPX4) (AID 1845192). Also: % is scaled to controls: 0 for no effect and ±100 for the full control effect; nearly all actives have a fitted effect of over 65% in size. In outline: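 NADPH consumption, followed by fluorescence at 340/450 nm between 0 and 15 min, reports GPX4 activity via coupled glutathione reductase (100 nM). Enzyme 200 nM was pre-exposed to compound 30 min; 0.5 mM cumene hydroperoxide and 1 mM GSH served as substrates.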
Phospholipid hydroperoxide glutathione peroxidase GPX4 (Homo sapiens), sequence (P36969 whole entry, looked up): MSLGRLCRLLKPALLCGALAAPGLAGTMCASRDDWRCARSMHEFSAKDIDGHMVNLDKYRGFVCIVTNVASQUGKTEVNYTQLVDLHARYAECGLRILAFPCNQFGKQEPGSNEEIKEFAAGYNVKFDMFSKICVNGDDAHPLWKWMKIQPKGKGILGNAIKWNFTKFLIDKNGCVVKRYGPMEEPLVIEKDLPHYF

For assay [20], the system named is JEG-3. The experiment in a line: Primary qHTS to identify gynecologic anti-cancer compounds using libraries of approved drugs and bioactive compounds (AID 1345084). Also: nearly all actives have a fitted effect of over 55% in size. Also: potency is read from the fitted curve at half-maximal effect. The note with it: Gynecologic cancer cell panel viability, ATPlite luminescence, 48 h; series mostly up to 57.5 µM. Summed up: as §2

Unmarked numbers belong to inactive results. Inconclusive results are not listed. The source made the active and inactive calls. Calls follow the shape of the dose curve; as a rule, active = well fitted curve in the direction sought with a large enough effect; inconclusive = small, poorly fitted or top-dose-only effect, or another doubt; inactive = no such curve, though single readings can be large; an effect the other way counts as inactive or inconclusive.

Calcium and integrin-binding protein 1 (Homo sapiens), sequence (Q99828 whole entry, looked up): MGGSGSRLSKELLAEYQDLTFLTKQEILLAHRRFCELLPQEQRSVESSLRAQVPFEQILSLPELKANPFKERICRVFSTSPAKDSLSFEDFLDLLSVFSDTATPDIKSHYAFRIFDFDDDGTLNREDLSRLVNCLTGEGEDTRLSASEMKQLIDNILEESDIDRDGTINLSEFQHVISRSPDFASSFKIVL
Glutathione peroxidase 1 (Homo sapiens), sequence (P07203 whole entry, looked up): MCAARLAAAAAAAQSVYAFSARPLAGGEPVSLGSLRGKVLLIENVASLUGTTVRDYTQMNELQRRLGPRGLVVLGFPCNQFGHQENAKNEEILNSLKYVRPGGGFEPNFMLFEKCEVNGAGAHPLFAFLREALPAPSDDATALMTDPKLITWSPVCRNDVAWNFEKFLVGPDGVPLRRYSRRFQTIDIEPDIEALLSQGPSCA

For the compound `Oc1ccc2c3c1O[C@H]1c4[nH]c5c(N=C=S)cccc5c4C[C@@]4(O)[C@@H](C2)N(CC2CC2)CC[C@]314`, the Potency result in assay [1], in [2], in assay [4], in assay [9], in assay [10] and in [11] was “inactive” in each case. Moreover, the Potency result in [12], in [13], in assay [14], in [15] and in [16] was “inactive” each time. For the same compound, the outcome in assay [3] and in assay [7] was inactive. In addition, the max response is 1.1% in assay [5], -0.6% in assay [6] and -11% in assay [8].
Turning to `C[C@]12CC[C@H](O)C[C@H]1CC[C@@H]1[C@@H]2[C@H](O)C[C@]2(C)[C@@H](c3ccc(=O)oc3)CC[C@]12O`, the Potency result in [1], in assay [17], in assay [2], in assay [19], in assay [4] and in assay [20] was “inactive” in each case. Further, the Potency in assay [18] is 16.3 nM (active); in [5] it was 10.3 nM (active); in [6] it was 36.6 nM (active); in assay [7] it was 146 nM (active); in assay [10] it was 501 nM (active); in [11], 100 nM (active). The Potency in assay [13] is 355 nM (active); in assay [14], 355 nM (active); in assay [15], 100 nM (active). Moreover, in assay [3], the outcome was inactive.
With `C[C@@H]1C[C@@H](O)[C@]2(O)O[C@@H]3C[C@@]4(C=O)C(CC[C@@H]5C4CC[C@]4(C)[C@@](O)(C6=CC(=O)OC6)CC[C@]54O)C[C@H]3OC2O1` (some centres undefined), the Potency result in assay [1], in assay [17], in assay [2], in [19] and in assay [4] was “inactive” throughout. Further, the Potency in assay [18] is 709 nM (active); in assay [5] it was 796 nM (active); in [6], 1120 nM (active); in assay [7] it was 5020 nM (active); in assay [9], 2820 nM (active); in assay [11] it was 3550 nM (active). The Potency in [12] is 3160 nM (active); in [15], 1780 nM (active); in assay [16], 891 nM (active). Besides, in [3], the outcome was “inactive [at 25.7 µM]”. Besides, the max response in assay [8] is -15.7%.
Consider `CCC1=CC2CN3CCc4c([nH]c5ccccc45)[C@@](C(=O)OC)(C2)[C@@H]13`, for which the Potency result in assay [1], in [17], in [2], in assay [4], in [9] and in assay [10] was “inactive” in each case. Further, the Potency result in assay [11], in [12], in assay [20], in [13], in [14] and in [15] was “inactive” each time. In [16], the Potency entry is “inactive”. The compound was called inactive in [3]. Besides, the max response was -21.4% in assay [5], -6.65% in [6] and -7.15% in assay [7].
Regarding `COc1cc(N2CCN(C)CC2)ccc1N`, the Potency entry in [1], in [17], in assay [2], in assay [19], in assay [4] and in assay [9] was “inactive” throughout. Moreover, the Potency result in [10], in assay [11], in assay [12], in assay [20], in [13] and in [14] was “inactive” throughout. Moreover, the Potency result in assay [15] and in assay [16] was “inactive” in each case. Moreover, the compound was classed as inactive in assay [3]. For the same compound, the max response in [5] is 0.376%; in assay [6] it was -21.4%; in assay [7] it was 1.34%; in assay [8], -6.74%.

Values taken from PubChem BioAssay (NCATS).
